Laboratory results as given in article PMC5540273 (PLoS ONE, 2017).

Key:
Details in all cases: concentration: 1 μM,replicates: in singlicate; n = 1
[1] = tested on: TYK2(JH2domain-pseudokinase)
[2] = tested on: TYRO3
[3] = tested on: ULK1
[4] = tested on: ULK2
[5] = tested on: ULK3
[6] = tested on: T1, VEGFR2
T1 construct: gene KDR

[7] = tested on: T2, VPS34
T2 construct: gene PIK3C3

[8] = tested on: VRK2
[9] = tested on: WEE1
[10] = tested on: WEE2
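Also: KINOMEscan kinase panel screen.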

Structure (SMILES)	%Inh [1] [%]	%Inh [2] [%]	%Inh [3] [%]	%Inh [4] [%]	%Inh [5] [%]	%Inh [6] [%]	%Inh [7] [%]	%Inh [8] [%]	%Inh [9] [%]	%Inh [10] [%]
CC(C)Nc1cc(-c2ccc3c(N)n[nH]c3c2)nc(N)n1 [GSK2221681]	8	0	76	22	9	4	0	0	8	0
Nc1nc(Nc2ccccc2)cc(-c2ccc3c(N)n[nH]c3c2)n1 [GSK2225749]	45	0	92.8	62	16	5	3	0	0	0
CCN(CC)CCCCNc1ncc2cc(-c3c(Cl)cccc3Cl)c(NC(=O)NC(C)(C)C)nc2n1	0	8	0	29	0	90.4	12	0	3	3
CNC(=O)c1ccccc1Sc1ccc2c(/C=C/c3ccccn3)n[nH]c2c1	0	0	20	58		99.9	3	0	0	
Cc1occc1-c1nc(N)c(OC[C@@H](N)Cc2c[nH]c3ccccc23)cc1-c1cc2c(C)n[nH]c2cn1 [GSK1660450]	0	0	33	22	11	0	18	90.1	0	15
COc1ccc(C[C@@H](CN)NC(=O)c2cc(Br)c(-c3ccnc4[nH]ccc34)s2)cc1.Cl.Cl [GSK1389063]	23	0	40	16	12	58	35	47	0	18
CCN(CC)CCOc1ccc(Nc2ncc3cc(-c4c(Cl)cccc4Cl)c(=O)n(C)c3n2)cc1 [SB-601273]	25	100	92.4	95.2	59	97.6	44	46	99.9	99.7
CC(C)N1C(=O)Cc2cc(Nc3ncc(C(F)(F)F)c(NCc4cccc(S(C)(=O)=O)c4)n3)ccc21	29	0	60	54	59	74	55	39	38	7
Cc1ccc(-n2nc(C(C)(C)C)cc2NC(=O)Nc2ccc(OCCN3CCOCC3)c3ccccc23)cc1 [GW839464]	0	37	0	0	0	37	21	0	0	14
C[C@@H](Oc1cc(-c2cnn(C3CCNCC3)c2)cnc1N)c1c(Cl)ccc(F)c1Cl	43		67	53	32	22	0	11	0	0
Cl.Cl.NC[C@H](Cc1ccc(C(F)(F)F)cc1)NC(=O)c1cc(Br)c(-c2ccnc3[nH]ccc23)s1 [GSK1487252]	16	0	5	19	6	34	0	0	0	0
CN(C)CC(O)COc1ccc(Nc2nccc(-c3cnn4nc(N5CCOCC5)ccc34)n2)cc1 (stereo not shown) [GW767488]	97.3	10	98.8	96.3	61	20	95.4	0	8	0
CN(C)CCOc1ccc(-c2cc(-c3c[nH]nc3-c3ccccn3)ccn2)cc1 [GW835314]	21	8	0	31	4	6	0	0	0	11
O=C(NCCCN1CCOC1=O)c1cnc(NCc2cc(Cl)ccc2Cl)nc1NC1CCCC1	0	46	0	0	0	0	0	7	0	0
C[C@@H]1CCN(C(=O)CC#N)C[C@@H]1N(C)c1ncnc2[nH]ccc12		0	0	0	0	0	0	0	0	2
Cc1cc(C(=O)Nc2ccc(Oc3ccc4nc(NC(=O)C5CC5)cn4n3)cc2)nn1-c1ccccc1	0	37	0	0	0		0	0	15	7
Cc1n[nH]c2ccc(-c3cc(OC[C@@H](N)Cc4ccccc4)cnc3-c3ccoc3)cc12.O=C(O)C(F)(F)F.O=C(O)C(F)(F)F [GSK507358]	19	0	0	8	22	0	0	33	35	15
Cc1ccc2c(-c3ccncc3)c(-c3ccc(F)cc3)nn2c1.Cl [GW461484]	2	0	7	0	23	2	0	0	3	1
Cl.Cl.NC[C@H](CC1CCCCC1)NC(=O)c1cc(Br)c(-c2ccnc3[nH]ccc23)s1 [GSK1581427]	5	0	28	0	10	7	0	0	3	10
CCn1c(-c2nonc2N)nc2c(C#CC(C)(C)O)nc(OCCN)cc21.Cl.Cl [GSK902056]	9	0	33	0	13	0	0	0	6	15
O=C(NCCNc1ccnc(NCc2ccc(F)cc2)n1)c1cc2ccccc2s1 [GSK1379944]	10	4	3	0	0	0	0	0	3	19
Cc1cc2cn[nH]c2cc1-c1cccc2c(N)c(C(N)=O)nnc12	65	15	28	30	50	13	19	21	12	29
NC(=O)c1cc(-c2ccccc2)cc2c(C3CCNCC3)c[nH]c12 [GSK301362]	99.7	1	23	29	18	0	0	0	14	11
Cl.Cl.Nc1nc(-c2ccc3c(N)n[nH]c3c2)cc(N2CCCC(NC(=O)c3ccccc3)C2)n1 (stereo not shown) [GSK2286775]	38	0	11	2	36	9	0	0	18	0
Cl.Oc1cc(-c2nc(-c3ccccc3)[nH]c2-c2ccncc2)ccc1Cl [SB-386023]	0	58	7	25	25	20	14	0	0	11
C[C@H]1Oc2cc(cnc2N)-c2c(nn(C)c2C#N)CN(C)C(=O)c2ccc(F)cc21	0	5	0	0	0	3	0	42	0	16
C=CC(=O)Nc1cc2c(Nc3ccc(F)c(Cl)c3)ncnc2cc1OCCCN1CCOCC1 [GW781483]	21	29	0	17	14	0	6	0	0	20
